# Unmarked numbers belong to inactive results. Records with an inconclusive call do not appear. Where a call stands in place of a potency, no number is given. Active and inactive are the calls of the source. Unless noted, calls come from the whole dose curve; as a rule, active = well fitted curve in the direction sought with a large enough effect in the repeat runs; inconclusive = weak or mixed curves; inactive = no such curve, though single readings can be large; an effect the other way counts as inactive or inconclusive.
# Tests used:
# [1] = qHTS assay to identify small molecule agonists of the hypoxia (HIF-1) signaling pathway - cell viability counter screen (AID 1224844; calls by dose curve; note: nearly all actives have a fitted effect of over 50% in size)
# Outline: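 ME-180 HRE-bla cells, 2,000/well, 0.5% dialyzed FBS; 5 hr settle, 17 hr compound at 37C/5% CO2; CCF4-AM reporter read first, then CellTiter-Glo luminescence after 30 min RT.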
# [2] = qHTS assay to identify small molecule agonists of H2AX (AID 1224845; active = well fitted activation curve with a large enough effect in the signal ratio in the repeat runs, not every such curve was filed as active; the % refers to the signal ratio)
# Outline: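 Phospho-H2AX Ser139 measured by HTRF (ex 320 nm; em 665 and 620 nm) after 24 hr antibody incubation. Compounds, 15 concentrations, 0.76% DMSO, were applied to CHO-K1 cells for 3hr at 37C before lysis.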
# [3] = qHTS assay to identify small molecule agonists of the hypoxia (HIF-1) signaling pathway (AID 1224846; active = well fitted activation curve with a large enough effect in the signal ratio in the repeat runs, not every such curve was filed as active; the % refers to the signal ratio)
# Outline: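 Cell line: CellSensor HRE-bla ME-180; 2,000 cells/well; 0.5% dialyzed FBS; 5 h preincubation; DMSO compound pin transfer; 17 h, 37C, 5% CO2; CCF4-AM added; bla FRET signal scored for activation.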
# [4] = qHTS assay to identify small molecule agonists of H2AX - cell viability counter screen (AID 1224847; calls by dose curve; note: nearly all actives have a fitted effect of over 30% in size; note: potency is the fitted concentration of half-maximal effect)
# Outline: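 We seed wild-type CHO-K1 cells overnight, treat them for 3 hr at 37C with compounds in 15-concentration series, and quantify remaining viability by CellTiter-Glo luminescence.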
# [5] = qHTS assay to identify small molecule antagonists of the estrogen related receptor (ERR) signaling pathway from Tox21 library (AID 1224848); note: nearly all actives have a fitted effect of over 50% in size
# Outline: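 Reading was by luminescence 30 min after ONE-Glo addition. Before that, ERR cells at 2,000 per well had rested 6 h at 37 C/5% CO2 and then received pin-tooled compounds in DMSO for 18 h at 37 C.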
# [6] = qHTS assay to identify small molecule agonists of the estrogen related receptor (ERR) signaling pathway from Tox21 library (AID 1224849; calls by dose curve; note: nearly all actives have a fitted effect of over 15% in size); settings: ERR reporter cell line, ONE-Glo luciferase, 18 h; at 92.4 µM (top of the series) unless noted
# Outline: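 ERR cells, 6 h pre-incubation 37 C/5% CO2; cpd in DMSO pinned; 18 h 37 C; ONE-Glo added, 30 min RT; luminescence read. Agonist mode, qHTS.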
# [7] = qHTS RealTime-Glo MT Cell Viability Assay in HepG2 cells - 24 hour (AID 1224867); note: nearly all actives have a fitted effect of over 50% in size
# Outline: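 Compound treatment began 5 h after plating HepG2 cells (600/well) with NanoLuc luciferase and prosubstrate. Plates stayed at 37 C for 40 h; luminescence was captured at six time points, 0 h through 40 h.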
# [8] = A CellTox Green Cytotoxicity Assay to monitor cytotoxicity in HEK293 cells - 0 hour (AID 1224869); note: nearly all actives have a fitted effect of over 50% in size
# Outline: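 Nonlytic real-time cytotoxicity: HEK293 + CellTox Green reagent plated, 5 h preincubation, pintool compound addition (23 nL in DMSO), 37 C for 40 h, fluorescence measured at successive time points.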
# [9] = qHTS RealTime-Glo MT Cell Viability Assay in HEK293 cells - 32 hour (AID 1224868); note: nearly all actives have a fitted effect of over 50% in size; note: potency is the fitted concentration of half-maximal effect
# Outline: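 Quantitative high-throughput screen of the Tox21 10K library in HEK293: cells and RealTime-Glo reagents plated together, compound added at 5 h, luminescence monitored through 40 h at 37 C.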
# [10] = target: Thyrotropin receptor (Homo sapiens) (UniProt P16473); experiment: qHTS assay to identify small molecule agonists of the thyroid stimulating hormone receptor (TSHR) signaling pathway (AID 1224843; calls by dose curve; note: nearly all actives have a fitted effect of over 45% in size)
# Chain of Thyrotropin receptor (Homo sapiens) (P16473 whole entry, looked up): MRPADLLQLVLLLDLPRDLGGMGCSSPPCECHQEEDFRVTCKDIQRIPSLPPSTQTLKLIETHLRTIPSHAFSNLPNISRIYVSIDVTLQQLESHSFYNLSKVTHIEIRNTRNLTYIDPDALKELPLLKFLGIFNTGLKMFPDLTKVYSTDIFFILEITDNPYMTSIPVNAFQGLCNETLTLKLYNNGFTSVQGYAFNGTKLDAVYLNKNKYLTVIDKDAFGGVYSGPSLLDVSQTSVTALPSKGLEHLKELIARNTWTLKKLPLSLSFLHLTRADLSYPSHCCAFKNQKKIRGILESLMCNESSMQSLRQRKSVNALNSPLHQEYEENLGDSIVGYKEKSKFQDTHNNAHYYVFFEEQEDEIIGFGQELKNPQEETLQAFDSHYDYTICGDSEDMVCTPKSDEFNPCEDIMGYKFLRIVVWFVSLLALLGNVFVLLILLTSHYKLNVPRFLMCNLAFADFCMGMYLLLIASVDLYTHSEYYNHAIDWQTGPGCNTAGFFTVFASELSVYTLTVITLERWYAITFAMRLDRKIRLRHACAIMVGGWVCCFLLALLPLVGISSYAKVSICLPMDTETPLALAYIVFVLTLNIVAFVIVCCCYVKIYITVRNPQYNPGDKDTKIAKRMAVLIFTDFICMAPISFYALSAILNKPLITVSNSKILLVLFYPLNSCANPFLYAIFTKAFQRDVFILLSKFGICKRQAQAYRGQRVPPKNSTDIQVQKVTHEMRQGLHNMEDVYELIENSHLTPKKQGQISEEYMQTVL
# Outline: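 HEK293 cells stably bearing the thyrotropin receptor were plated at 800 cells/well and challenged with compound (30 min, RT). Accumulated cAMP was quantified via cAMP-d2 competing for cryptate-tagged antibody.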
Compound,Potency [1],outcome [2],outcome [3],Potency [4],Potency [5],"activity change, positive = activation [6]",outcome [7],Potency [8],Potency [9],outcome [10]
C=C(C)[C@@H]1CCC2=CC(=O)C[C@@H](C)[C@]2(C)C1,inactive,inactive,inactive,inactive,inactive,-3.73%,inactive,inactive,,
O=Cc1ccccc1[N+](=O)[O-],inactive,inactive,inactive,inactive,inactive,2.11%,inactive,inactive,inactive,
Oc1ccc2c(c1)OC[C@@H](N1CCC(O)(c3ccc(F)cc3)CC1)[C@H]2O,inactive,inactive,inactive,inactive,inactive,111% [at 42.5 µM] (active),inactive,inactive,inactive,
Nc1cc(C(Cl)=C(Cl)Cl)c(S(N)(=O)=O)cc1S(N)(=O)=O,inactive,inactive,,inactive,,,inactive,inactive,inactive,inactive
CSc1ccc(C=O)cc1,inactive,inactive,,,,,inactive,inactive,inactive,inactive
O=[N+]([O-])c1ccc(Oc2ccc([N+](=O)[O-])cc2)cc1,inactive,inactive,inactive,inactive,inactive,-4.74%,inactive,inactive,,
COC(=O)c1ccc(C(=O)OC)c(C(=O)OC)c1,inactive,inactive,inactive,inactive,inactive,-1.41%,inactive,inactive,inactive,
CC(C)N1C(=O)c2ccccc2C1=O,inactive,inactive,inactive,inactive,,,inactive,inactive,inactive,
CCOC(=O)Cn1c(=O)sc2cccc(Cl)c21,inactive,inactive,inactive,inactive,inactive,-12%,,inactive,inactive,
Cc1ccccc1C(=O)O,inactive,inactive,inactive,inactive,,,inactive,inactive,inactive,
C#CC(O)CCCCC (stereo not drawn),inactive,inactive,inactive,inactive,,,inactive,inactive,inactive,
COCc1ccc(COC)cc1,inactive,inactive,inactive,inactive,,,inactive,inactive,inactive,
c1ccc(SCCSc2ccccc2)cc1,inactive,inactive,inactive,inactive,inactive,69.4% (active),inactive,inactive,,
Cc1cc(C)c(NC(=O)CN(CC(=O)O)CC(=O)O)c(C)c1Br,inactive,inactive,inactive,inactive,,,inactive,inactive,,
C1C2OC2C2C1C1CC2C2OC12 (stereo not drawn),inactive,inactive,inactive,inactive,,,inactive,inactive,inactive,
C[N+](C)(C)CC[N+]1(C)Cc2c(Cl)c(Cl)c(Cl)c(Cl)c2C1,inactive,inactive,inactive,inactive,,,,inactive,,
OCC(O)[C@@H](O)[C@H](O)[C@H](O)CO[C@H]1O[C@H](CO)[C@@H](O)[C@H](O)[C@H]1O (stereo partly drawn),inactive,inactive,inactive,inactive,,,inactive,inactive,inactive,
C(=C(c1ccccc1)c1ccccc1)c1ccccc1,inactive,inactive,inactive,80 µM (active),,,inactive,inactive,inactive,
O=c1[nH]c(=O)n([C@H]2O[C@H](CO)[C@@H](O)[C@@H]2O)cc1/C=C\Br,inactive,inactive,inactive,inactive,,,inactive,inactive,inactive,
CCCc1ccc(N)cc1,inactive,inactive,inactive,inactive,,,inactive,inactive,inactive,
[O-][N+](=Nc1ccccc1)c1ccccc1,inactive,inactive,inactive,inactive,,,inactive,inactive,inactive,
OCCCCCCO,inactive,inactive,inactive,inactive,,,inactive,inactive,inactive,
CC(=O)N[C@@H](CCC(N)=O)C(=O)O,inactive,inactive,inactive,inactive,,,inactive,inactive,inactive,
OC1OC[C@@H](O)[C@H](O)[C@H]1O (stereo partly drawn),inactive,inactive,inactive,inactive,,,inactive,inactive,inactive,
CSc1nc(NC2CC2)nc(NC(C)(C)C)n1,inactive,inactive,inactive,inactive,,,inactive,inactive,24.5 µM (active),
CC(C)=CCC/C(C)=C/C(=O)O,inactive,inactive,inactive,inactive,,,inactive,inactive,inactive,

# Reference: PubChem BioAssay (Tox21)
